About 79,000 compounds went through this panel and 15% of them were active in at least one assay; those are over-represented in the sample as a whole. Rule as the data show it: active = growth inhibition above about 70%; inactive = the rest.
Assays:
[1] = NCI Yeast Anticancer Drug Screen. Data for the rad50 strain (AID 155);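 also: 0% = growth of vehicle-only cultures of the same strain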; settings: S. cerevisiae rad50 strain growth inhibition; at 50.0 µM; hits give high values
Method in brief: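 Genetically altered yeast (DNA repair pathway); compound treatment; growth inhibition vs vehicle ctrl.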

[2] = NCI Yeast Anticancer Drug Screen. Data for the mec2-1 strain (AID 157); settings: S. cerevisiae mec2-1 strain, at 50.0 µM, hits give high values
Method in brief: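 Growth inhibition is read against vehicle-treated controls after compound exposure of the mec2-1 yeast strain, which is defective in DNA damage repair or cell cycle control.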

[3] = NCI Yeast Anticancer Drug Screen. Data for the sgs1 mgt1 strain (AID 161);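 also: 0% = growth of cultures given vehicle only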; settings: S. cerevisiae sgs1 mgt1 strain, at 50.0 µM, hits give high values
Method in brief: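 Yeast cells carrying a defined DNA-repair defect were exposed to test compounds. Growth inhibition was measured relative to vehicle-treated controls.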

[4] = NCI Yeast Anticancer Drug Screen. Data for the cln2 rad14 strain (AID 165);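 also: 0% = growth equal to vehicle treated cultures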; settings: S. cerevisiae cln2 rad14 strain, at 50.0 µM, hits give high values
Method in brief: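 Growth inhibition, relative to vehicle-treated controls, is the read-out. The test organism is a yeast strain with defined genetic alterations, cln2 rad14.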

[5] = NCI Yeast Anticancer Drug Screen. Data for the bub3 strain (AID 167); settings: S. cerevisiae bub3 mutant strain, at 50.0 µM, hits give high values
Method in brief: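 Yeast carrying a defined mutation is treated with each compound, and growth is compared with that of vehicle-exposed cells to give inhibition.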

[6] = NCI Yeast Anticancer Drug Screen. Data for the mlh1 rad18 strain (AID 175); settings: S. cerevisiae mlh1 rad18 strain growth inhibition; at 50.0 µM; hits give high values
Method in brief: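 Cells of a genetically altered yeast strain, deficient in DNA damage repair, were treated with compound. Their growth was then compared with that of vehicle-treated cultures to give inhibition.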

Measured: growth inhibition

Cn1cnc([N+](=O)[O-])c1C(=O)NCc1ccccc1
inactive: [1] -2.5% | [2] 9.1% | [3] 5.15% | [4] -20.8% | [5] -7.35% | [6] -9.05%

COc1ccc2nccc(C(=O)CCC3CCN(C(=O)c4ccc([N+](=O)[O-])cc4)CC3C(CBr)CCBr)c2c1 (stereo unspecified)
inactive: [1] 16.7% | [2] 6.35% | [3] 26.6% | [4] -1.85% | [5] 6.2% | [6] 34.2%

O=C(O)C1CSC(c2cccs2)N1 (stereo unspecified)
inactive: [1] -19.2% | [2] -46.5% | [3] -4.4% | [4] 1.4% | [5] -32.2% | [6] -8.1%

CCCCSC(N)=O
inactive: [1] -1.5% | [2] 0% | [3] -15.1% | [4] 10.7% | [5] 17.3% | [6] 11.2%

COc1c(O)ccc(/C=N/NC(=S)NCOCCOC(C)=O)c1OC
inactive: [1] 0.85% | [2] -3.8% | [3] 1.7% | [4] 21.9% | [5] 9.95% | [6] -10.6%

COC(=O)C1=C(C(=O)OC)SC(=CC#CC=C2SC(C(=O)OC)=C(C(=O)OC)S2)S1
inactive: [1] 9.5% | [2] -3.35% | [3] 9.45% | [4] -59.7% | [5] -12.8% | [6] 1.6%

OC(CBr)c1cc(-c2ccccc2)nc2c(Cl)cc(Cl)cc12 (stereo unspecified)
inactive: [1] 31.9% | [2] -8.45% | [3] 33.6% | [4] -16.7% | [5] 11.8% | [6] 50.8%

c1cc2nc(c1)CSCCCCCCCCSC2
inactive: [1] -3.25% | [2] 41% | [3] 17.8% | [4] -10.1% | [5] 55% | [6] 36%

Cc1onc(-c2c(F)cccc2Cl)c1C(=O)Nc1cc2cc([N+](=O)[O-])ccc2oc1=O
inactive: [1] 12.3% | [2] -13.7% | [3] 2.3% | [4] 8.15% | [5] 2.8% | [6] 12.5%

CCOC(=O)CSc1cc(C)[o+]c(C)c1
inactive: [1] 4.6% | [2] 6.25% | [3] 6.8% | [4] 15% | [5] -6.4% | [6] -3.15%

CCOC(=O)C(Cc1cc(C)c(O)c(I)c1)NC(C)=O (stereo unspecified)
inactive: [1] -18.4% | [2] -1.1% | [3] -11.2% | [4] 4.2% | [5] 5.85% | [6] -5.85%

CC(C)CC(CC(C)C)=NNC(N)=O
inactive: [1] 17.3% | [2] 23% | [3] 9.05% | [4] 18.9% | [5] 7% | [6] 24.4%

O=C(O)c1sccc1-c1cccc2ccccc12
inactive: [1] 0.5% | [2] 18.6% | [3] 10.9% | [4] -13.3% | [5] -15.6% | [6] -11.8%

CCCCCCCCCCCCCCCCCCNC(=O)Nc1ccccc1
inactive: [1] 3.1% | [2] 7.05% | [3] -2.75% | [4] -7.65% | [5] -4.05% | [6] 15.3%

CC(=O)OC1CCC2(C)OC(=O)CC2C1 (stereo unspecified)
inactive: [1] 2.2% | [2] 8.55% | [3] 6.9% | [4] -41.9% | [5] 9.6% | [6] 1.4%

Cc1c(CCO)sc[n+]1CC(=O)c1ccccc1
inactive: [1] -14.5% | [2] -19% | [3] -3.7% | [4] 1.55% | [5] 2.3% | [6] 1%

COc1cccc(OC)c1OCC1CO1 (stereo unspecified)
inactive: [1] 6.95% | [2] 9.8% | [3] 0.2% | [4] -14.4% | [5] 2.3% | [6] 9.95%

COc1ccc(/C=N/N2CCN(/N=C/c3ccc(OC)cc3)CC2)cc1
inactive: [1] 9.85% | [2] 9.7% | [3] 9.2% | [4] -6.1% | [5] 5.1% | [6] -5.35%

Cc1nc(N)c(N2CCN(S(=O)(=O)N(Cc3ccccc3)Cc3ccccc3)CC2)c(=O)[nH]1
inactive: [1] -10.9% | [2] 2.3% | [3] 2.95% | [4] -11.9% | [5] 14.9% | [6] 3.95%

O=C(NC(=O)c1c(F)cccc1F)Nc1ccc(OCc2ccccc2)cc1
inactive: [1] 24.4% | [2] 0.15% | [3] 5.45% | [4] 9% | [5] -4.15% | [6] 21.4%

Cc1ccc2c(c1)C(C)CC2(C)C (stereo unspecified)
inactive: [1] 1.8% | [2] -6.55% | [3] -4.6% | [4] 3.65% | [5] 8.95% | [6] 2.15%
